# According to the supplement of paper PMC7261846:
# Structures can show the parent of a compound that is named as a salt. ± gives the uncertainty stated by the source.
# Test system: Candida albicans SNY425 biofilm
# Assay: biofilm OD600 with compound plus antifungal (OD600 (absorbance)); higher = more biofilm remaining
# Conditions: assay detail: disruption of 24-h mature biofilm (compound + antifungal for a second 24 h)
row,SMILES,biofilm OD600
1,CC(C)C[C@H](NC(=O)N[C@H](C(=O)N[C@@H](CCC(N)=O)C(=O)N[C@@H](C)C=O)[C@@H]1CCNC(=N)N1)C(=O)O [Elastatinal] + C[C@@H]1[C@H](O)[C@@H](C)/C=C/C=C/C=C/C=C/C=C/C=C/C=C/[C@H](O[C@@H]2O[C@H](C)[C@@H](O)[C@H](N)[C@@H]2O)C[C@@H]2O[C@](O)(C[C@@H](O)C[C@@H](O)[C@H](O)CC[C@@H](O)C[C@@H](O)CC(=O)O[C@H]1C)C[C@H](O)[C@H]2C(=O)O [amphotericin B] (first compound 12.5 µM),0.273 ± 0.0073
2,COC(=O)N[C@H](C(=O)N[C@@H](Cc1ccccc1)[C@@H](O)CN(Cc1ccc(-c2ccccn2)cc1)NC(=O)[C@@H](NC(=O)OC)C(C)(C)C)C(C)(C)C [atazanavir] + OC(Cn1cncn1)(Cn1cncn1)c1ccc(F)cc1F [fluconazole] (first compound 12.5 µM),0.267 ± 0.012
3,CCN1C(=O)C=CC1=O [N-Ethylmaleimide] + CC[C@H](C)C[C@H](C)CCCCCCCCC(=O)N[C@H]1C[C@@H](O)[C@@H](NCCN)NC(=O)[C@@H]2[C@@H](O)CCN2C(=O)[C@H]([C@H](O)CCN)NC(=O)[C@H]([C@H](O)[C@@H](O)c2ccc(O)cc2)NC(=O)[C@@H]2C[C@@H](O)CN2C(=O)[C@H]([C@@H](C)O)NC1=O [caspofungin] (first compound 4 µM),0.281 ± 0.013
4,C[C@H](NC(=O)[C@@H]1CCCN1C(=O)[C@@H]1CCCN1C(=O)[C@@H](O)[C@H](N)Cc1ccccc1)C(N)=O [Apstatin] + CC[C@H](C)C[C@H](C)CCCCCCCCC(=O)N[C@H]1C[C@@H](O)[C@@H](NCCN)NC(=O)[C@@H]2[C@@H](O)CCN2C(=O)[C@H]([C@H](O)CCN)NC(=O)[C@H]([C@H](O)[C@@H](O)c2ccc(O)cc2)NC(=O)[C@@H]2C[C@@H](O)CN2C(=O)[C@H]([C@@H](C)O)NC1=O [caspofungin] (first compound 12.5 µM),0.292 ± 0.0095
5,CCOC(=O)[C@H](CCc1ccccc1)N[C@@H](C)C(=O)N1CCC[C@H]1C(=O)O [Enalapril] + C[C@@H]1[C@H](O)[C@@H](C)/C=C/C=C/C=C/C=C/C=C/C=C/C=C/[C@H](O[C@@H]2O[C@H](C)[C@@H](O)[C@H](N)[C@@H]2O)C[C@@H]2O[C@](O)(C[C@@H](O)C[C@@H](O)[C@H](O)CC[C@@H](O)C[C@@H](O)CC(=O)O[C@H]1C)C[C@H](O)[C@H]2C(=O)O [amphotericin B] (first compound 12.5 µM),0.279 ± 0.0057

# Same assay, conditions: assay detail: sustained inhibition (compound + antifungal during 90-min adherence and 24-h growth)
row,SMILES,biofilm OD600
1,O=C(NCCCCN1CCOCC1)c1cc2ccccc2o1 + CC[C@H](C)C[C@H](C)CCCCCCCCC(=O)N[C@H]1C[C@@H](O)[C@@H](NCCN)NC(=O)[C@@H]2[C@@H](O)CCN2C(=O)[C@H]([C@H](O)CCN)NC(=O)[C@H]([C@H](O)[C@@H](O)c2ccc(O)cc2)NC(=O)[C@@H]2C[C@@H](O)CN2C(=O)[C@H]([C@@H](C)O)NC1=O [caspofungin] (first compound 12.5 µM),0.202 ± 0.01
2,O=C1Nc2ccc([N+](=O)[O-])cc2C1=O [5-Nitroisatin] + C[C@@H]1[C@H](O)[C@@H](C)/C=C/C=C/C=C/C=C/C=C/C=C/C=C/[C@H](O[C@@H]2O[C@H](C)[C@@H](O)[C@H](N)[C@@H]2O)C[C@@H]2O[C@](O)(C[C@@H](O)C[C@@H](O)[C@H](O)CC[C@@H](O)C[C@@H](O)CC(=O)O[C@H]1C)C[C@H](O)[C@H]2C(=O)O [amphotericin B] (first compound 12.5 µM),0.159 ± 0.013
3,CC(C)(C)NC(=O)[C@@H]1C[C@@H]2CCCC[C@@H]2CN1C[C@@H](O)[C@H](Cc1ccccc1)NC(=O)[C@H](CC(N)=O)NC(=O)c1ccc2ccccc2n1 [saquinavir] + C[C@@H]1[C@H](O)[C@@H](C)/C=C/C=C/C=C/C=C/C=C/C=C/C=C/[C@H](O[C@@H]2O[C@H](C)[C@@H](O)[C@H](N)[C@@H]2O)C[C@@H]2O[C@](O)(C[C@@H](O)C[C@@H](O)[C@H](O)CC[C@@H](O)C[C@@H](O)CC(=O)O[C@H]1C)C[C@H](O)[C@H]2C(=O)O [amphotericin B] (first compound 12.5 µM),0.0922 ± 0.0023
4,CC(C)CN(C[C@@H](O)[C@H](Cc1ccccc1)NC(=O)O[C@H]1CCOC1)S(=O)(=O)c1ccc(N)cc1 [amprenavir] + C[C@@H]1[C@H](O)[C@@H](C)/C=C/C=C/C=C/C=C/C=C/C=C/C=C/[C@H](O[C@@H]2O[C@H](C)[C@@H](O)[C@H](N)[C@@H]2O)C[C@@H]2O[C@](O)(C[C@@H](O)C[C@@H](O)[C@H](O)CC[C@@H](O)C[C@@H](O)CC(=O)O[C@H]1C)C[C@H](O)[C@H]2C(=O)O [amphotericin B] (first compound 12.5 µM),0.232 ± 0.011
5,CC(C)C[C@H](NP(=O)(O)O[C@@H]1O[C@@H](C)[C@H](O)[C@@H](O)[C@H]1O)C(=O)N[C@@H](Cc1c[nH]c2ccccc12)C(=O)O [Phosphoramidon] + CC[C@H](C)C[C@H](C)CCCCCCCCC(=O)N[C@H]1C[C@@H](O)[C@@H](NCCN)NC(=O)[C@@H]2[C@@H](O)CCN2C(=O)[C@H]([C@H](O)CCN)NC(=O)[C@H]([C@H](O)[C@@H](O)c2ccc(O)cc2)NC(=O)[C@@H]2C[C@@H](O)CN2C(=O)[C@H]([C@@H](C)O)NC1=O [caspofungin] (first compound 12.5 µM),0.191 ± 0.013
6,CC(C)C[C@@H](C=O)NC(=O)[C@H](CC(C)C)NC(=O)[C@H](CC(C)C)NC(=O)OCc1ccccc1 + CC[C@H](C)C[C@H](C)CCCCCCCCC(=O)N[C@H]1C[C@@H](O)[C@@H](NCCN)NC(=O)[C@@H]2[C@@H](O)CCN2C(=O)[C@H]([C@H](O)CCN)NC(=O)[C@H]([C@H](O)[C@@H](O)c2ccc(O)cc2)NC(=O)[C@@H]2C[C@@H](O)CN2C(=O)[C@H]([C@@H](C)O)NC1=O [caspofungin] (first compound 12.5 µM),0.193 ± 0.0098
7,N=C(N)Nc1ccc(C(=O)Oc2ccc3cc(C(=N)N)ccc3c2)cc1 [Nafamostat mesylate] + OC(Cn1cncn1)(Cn1cncn1)c1ccc(F)cc1F [fluconazole] (first compound 12.5 µM),0.104 ± 0.0089
8,CCC(C)[C@H](NS(=O)(=O)c1cccc2ccccc12)C(=O)N[C@H](C=O)Cc1c[nH]c2ccccc12 (stereo not given in full) + CC[C@H](C)C[C@H](C)CCCCCCCCC(=O)N[C@H]1C[C@@H](O)[C@@H](NCCN)NC(=O)[C@@H]2[C@@H](O)CCN2C(=O)[C@H]([C@H](O)CCN)NC(=O)[C@H]([C@H](O)[C@@H](O)c2ccc(O)cc2)NC(=O)[C@@H]2C[C@@H](O)CN2C(=O)[C@H]([C@@H](C)O)NC1=O [caspofungin] (first compound 12.5 µM),0.18 ± 0.0089
9,NC(N)=NCCC[C@H](NC(=O)[C@@H]1CCCN1C(=O)[C@H](N)Cc1ccccc1)C(=O)CCl + OC(Cn1cncn1)(Cn1cncn1)c1ccc(F)cc1F [fluconazole] (first compound 12.5 µM),0.159 ± 0.011
10,CC(C)CCNC(=O)[C@H](CC(C)C)NC(=O)[C@H]1O[C@@H]1C(=O)O + OC(Cn1cncn1)(Cn1cncn1)c1ccc(F)cc1F [fluconazole] (first compound 12.5 µM),0.143 ± 0.008
11,CC1(C)C[C@@H]1C(=O)N/C(=C\CCCCSC[C@H](N)C(=O)O)C(=O)O [Cilastatin] + OC(Cn1cncn1)(Cn1cncn1)c1ccc(F)cc1F [fluconazole] (first compound 12.5 µM),0.162 ± 0.012
12,O=C[C@@H]1CCCN1C(=O)[C@@H]1CCCN1C(=O)OCc1ccccc1 [Z-Prolyl-prolinal] + CC[C@H](C)C[C@H](C)CCCCCCCCC(=O)N[C@H]1C[C@@H](O)[C@@H](NCCN)NC(=O)[C@@H]2[C@@H](O)CCN2C(=O)[C@H]([C@H](O)CCN)NC(=O)[C@H]([C@H](O)[C@@H](O)c2ccc(O)cc2)NC(=O)[C@@H]2C[C@@H](O)CN2C(=O)[C@H]([C@@H](C)O)NC1=O [caspofungin] (first compound 12.5 µM),0.153 ± 0.0098
13,NCC1CCC(C(=O)N[C@@H](Cc2ccccc2)C(=O)Nc2ccc(CC(=O)O)cc2)CC1 (stereo not given in full) + OC(Cn1cncn1)(Cn1cncn1)c1ccc(F)cc1F [fluconazole] (first compound 12.5 µM),0.13 ± 0.018
14,COC(=O)C[C@H](NC(=O)[C@H](C)NC(=O)[C@@H](NC(=O)OCc1ccccc1)C(C)C)C(=O)CF + CC[C@H](C)C[C@H](C)CCCCCCCCC(=O)N[C@H]1C[C@@H](O)[C@@H](NCCN)NC(=O)[C@@H]2[C@@H](O)CCN2C(=O)[C@H]([C@H](O)CCN)NC(=O)[C@H]([C@H](O)[C@@H](O)c2ccc(O)cc2)NC(=O)[C@@H]2C[C@@H](O)CN2C(=O)[C@H]([C@@H](C)O)NC1=O [caspofungin] (first compound 12.5 µM),0.177 ± 0.0034
15,CNC(=O)[C@H](Cc1c[nH]c2ccccc12)NC(=O)[C@@H](CC(=O)NO)CC(C)C + CC[C@H](C)C[C@H](C)CCCCCCCCC(=O)N[C@H]1C[C@@H](O)[C@@H](NCCN)NC(=O)[C@@H]2[C@@H](O)CCN2C(=O)[C@H]([C@H](O)CCN)NC(=O)[C@H]([C@H](O)[C@@H](O)c2ccc(O)cc2)NC(=O)[C@@H]2C[C@@H](O)CN2C(=O)[C@H]([C@@H](C)O)NC1=O [caspofungin] (first compound 12.5 µM),0.187 ± 0.0076
